Compound activity (PubChem)
Rows were chosen to be rich in hits. Some 1.9% of all compounds tested hit in one or more screens of this group.
Jurkat viability: cytotoxicity toward Jurkat cells. Jurkat E6.1 viability, ATP luminescence, 48 h. inhibition, % at 4 µM. actives 1.2% (n = 56,000);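 active means inhibition above the mean inhibition of all tested compounds plus 3 SD, cut at about 28% in these data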
PKA kinase inh: inhibitors of human protein kinase A. actives 0.1% (n = 65,000). inhibition, % at 6 µM. P17612. PKA Kemptide phosphorylation, Kinase-Glo ATP luminescence;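 active means inhibition above the screen-wide mean inhibition plus 3 SD, cut at about 21% in these data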
JNK3 blocker: blocks human JNK3 kinase activity; actives 0.61% (n = 60,000); inhibition, % at 8 µM; P53779; AID 746; purified JNK3 kinase activity, HTS; in the data active means inhibition above about 17%
Hsp90 inh: displaces geldanamycin probe from tumor Hsp90. inhibition, % at 30 µM. P07900. actives 0.35% (n = 64,000). NCI-N417 lysate Hsp90, Cy3B-geldanamycin FP displacement. AID 429;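 active means inhibition above 50%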
ROCK2 inh: ROCK2 (human) kinase inhibition | purified ROCK2, Kinase-Glo ATP depletion luminescence | inhibition, % at 6 µM | O75116 | actives 0.35% (n = 60,000);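 active means inhibition above the screen-wide mean inhibition plus 3 SD, cut at about 18% in these data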
Of the large screens only hits and unclear results are named; the others gave an inactive call.

Cc1cc(N2CCN(c3nc4ccccc4s3)CC2)n2ncnc2n1	Jurkat viability 83
COc1cc(NC(=O)c2cc(-c3cccc(O)c3)on2)cc(OC)c1OC	none
NC(=O)c1c(NC(=O)C2CCCO2)sc2c1CCC2 (stereo not given)	JNK3 blocker 31
COc1cc2c(O)c3c(c(-c4ccc5c(c4)OCO5)c2cc1OC)C(=O)OC3	Jurkat viability 60
O=C(CSc1ncccc1-c1nc2ccccc2[nH]1)N1CCN(c2ccccc2F)CC1	JNK3 blocker 28
COc1ccc(C2C(C#N)=C(N)SC(N)=C2C#N)cc1OC	JNK3 blocker 22.2 (no result: Jurkat viability)
COCc1cc(C)nc(SCC(=O)Nc2cc3c(cc2C#N)OCO3)c1C#N	JNK3 blocker 22
O=C(CNS(=O)(=O)c1cccc2nsnc12)NCc1ccc(Cl)cc1	none (no result: Jurkat viability, JNK3 blocker, Hsp90 inh, ROCK2 inh)
Oc1cc2c(cc1O)C(c1ccccc1)CNCC2 (stereo not given)	Hsp90 inh 64 (no result: Jurkat viability, PKA kinase inh, JNK3 blocker, ROCK2 inh)
CCNC(=O)[C@H]1O[C@@H](n2cnc3c(N)nc(NCCc4ccc(CCC(=O)O)cc4)nc32)C(O)[C@H]1O (stereo not given in full)	none (no result: Jurkat viability, PKA kinase inh, JNK3 blocker, ROCK2 inh)
CC(=O)c1cccc(NC(=O)NCc2cccs2)c1	ROCK2 inh 20
CCOC(=O)c1c(C)c(C(=O)Nc2ccc3c(c2)OCCO3)c(C)n1CC	Jurkat viability 48
O=C1C(c2ccncc2)=C(O)c2ccccc21	JNK3 blocker 56
c1ccc2nc3c(nc2c1)[nH]c1ccccc13	JNK3 blocker 55
CCOC(=O)c1[nH]c2c(c1C)C(=O)CC(c1ccc(F)cc1)C2 (stereo not given)	Jurkat viability 95
Clc1ccc(Cn2ncc3c(NCc4ccco4)ncnc32)c(Cl)c1	Jurkat viability 81.8
CCn1c(C(C)NC(C)=O)nc2ccccc21 (stereo not given)	JNK3 blocker 31
CC(=O)c1cccc(NC(=O)NCc2ccccn2)c1	none
O=C(Cc1n[nH]c(=O)c2ccccc12)OCC(=O)c1ccc2c(c1)OCCO2	Jurkat viability 91.4
Cc1ccccc1C(=O)Nc1ccc(Cl)cn1	none
COc1ccc(NS(=O)(=O)c2cc(C)ccc2NC(=O)c2cc(C)oc2C)cc1	Jurkat viability 90
CN1C2CCC1CC(NC(=O)c1nn(C)c3ccccc13)C2 (stereo not given)	none (no result: Jurkat viability, PKA kinase inh, JNK3 blocker, ROCK2 inh)
c1cn(CCCNc2ncnc3nc[nH]c23)cn1	ROCK2 inh 40
O=C(c1ccccc1)c1ccc2nc[nH]c2c1	ROCK2 inh 33
O=C1C(=C(O)c2ccccc2)C(=O)c2ccccc21	none
CCOC(=O)N1CCC(NC(=O)c2ccc3c(c2)sc2nc(-c4cccc(OC)c4)cn23)CC1	Jurkat viability 35
CCc1ccccc1NC(=O)Cn1nnc(-c2cccs2)n1	none
COc1ccccc1-c1cc(C(F)(F)F)nc(S(=O)(=O)CCCC(=O)N2CCOCC2)n1	Jurkat viability 62
COC(=O)c1ccc(NC(=O)c2ccc(N(C)S(C)(=O)=O)cc2)cc1	Jurkat viability 31
Cc1ccc2c(COC(=O)c3n[nH]c4ccccc34)cc(=O)oc2c1	none (no result: Jurkat viability, JNK3 blocker, ROCK2 inh)
CC1=C(C(=O)OC2CCCCCCC2)C(c2ccc(O)cc2)NC(=O)N1 (stereo not given)	JNK3 blocker 22
COc1ccc2nc(NC(=O)c3cccc(OCc4c(C)noc4C)c3)sc2c1	Jurkat viability 70
CC(C)CCN1C(=O)c2ccc(C(=O)NCC3CCCO3)cc2C1=O (stereo not given)	none
COc1cc(OC)cc(C(=O)OCn2nnc3ccccc3c2=O)c1	none
O=C(O)[C@@H]1C[C@H](C(=O)O)N1	none (no result: Jurkat viability, PKA kinase inh, JNK3 blocker, ROCK2 inh)
COc1ccc(C(C)=O)cc1COC(=O)c1cccc(N(C)C)c1	none
CCOC(=O)N1CCC(NC(=O)c2ccc3c(c2)sc2nc(-c4ccccc4)cn23)CC1	none
COc1ccc(C(=O)c2sc(NC(C)C)nc2N)cc1OC	none (no result: Jurkat viability)
CCOC(=O)Nc1ccc2c(c1)N(C(=O)OC)c1ccccc1CC2	Jurkat viability 66
Nc1ncnc2c1c(-c1ccc(Oc3ccccc3)cc1)cn2C1CCCC1	none (no result: Jurkat viability, PKA kinase inh, JNK3 blocker, ROCK2 inh)
Cc1ccc(Oc2ccc(S(=O)(=O)N3CCOCC3)cc2C(N)=O)c(-n2nc3ccccc3n2)c1	Jurkat viability 87
Cc1ccc(-c2nc(-c3ccccn3)no2)cc1	Jurkat viability 35
CCC1CCCCN1c1nc(-c2ccncc2)nc2ccccc12 (stereo not given)	PKA kinase inh 62 (no result: Jurkat viability)
CCC1(C)Cc2c(c(=O)n(-c3ccccc3)c3ncnc(N)c23)CO1 (stereo not given)	none
CCCCC/C=C\CC(O)/C=C/c1cccc(CC(O)CCCCO)n1 (stereo not given)	none (no result: Jurkat viability, PKA kinase inh, JNK3 blocker, ROCK2 inh)
O=C(CCCCCn1c(SCc2ccncc2)nc2ccccc2c1=O)NCc1ccco1	JNK3 blocker 18
N[C@H](CCC(=O)NCS(=O)(=O)O)C(=O)O	none (no result: Jurkat viability, PKA kinase inh, JNK3 blocker, ROCK2 inh)
CCOC(=O)CSC1=C(C#N)C(c2ccc(C)o2)CC(=O)N1 (stereo not given)	Jurkat viability 99
COc1ccc(C(C)=O)cc1COC(=O)c1cc(C)oc1C	JNK3 blocker 18
Cn1c(C(=O)N2CCN(Cc3ccc4c(c3)OCO4)CC2)cc2c(=O)n(C)c3ccccc3c21	JNK3 blocker 23.8
COCCCN(C(C)=O)c1nc(-c2ccc(OC)cc2)cs1	Jurkat viability 57
O=C1NC(O)=NC1(c1ccccc1)c1ccccc1	none (no result: Jurkat viability, PKA kinase inh, JNK3 blocker, ROCK2 inh)
CCOc1ccc(C2C=C(c3ccc(C)cc3)Nc3nnnn32)cc1 (stereo not given)	none
COc1ccc2c(c1)-c1nc(NC(=O)c3ccco3)sc1CC2	none (no result: Jurkat viability, PKA kinase inh, JNK3 blocker, ROCK2 inh)
CCOc1ccccc1N1CC(O)=C(c2nc3ccccc3s2)C1=N	Jurkat viability 78.2
COc1ccccc1S(=O)(=O)Cc1ccc(C(=O)N2CCN(c3ccc(C)cc3)C(C)C2)o1 (stereo not given)	none
Cc1nn(-c2ccccc2)c2sc(C(=O)O)cc12	none (no result: Jurkat viability, JNK3 blocker, ROCK2 inh)
Nc1ccc2ncccc2c1N	Hsp90 inh 100.7 (no result: Jurkat viability)
COC(=O)c1c(-c2cc(OC)c(OC)c(OC)c2)c2ccc(OCc3ccccn3)cc2c(=O)n1-c1ccc(N)cc1	none (no result: Jurkat viability, PKA kinase inh, JNK3 blocker, ROCK2 inh)
COc1ccc(C)cc1S(=O)(=O)Nc1ccccc1C	none
COc1cccc(-c2cc(C(=O)Nc3cccc(O)c3)no2)c1	Jurkat viability 49
CN1/C(=N\O)c2cccc3cccc1c23	ROCK2 inh 37
CN1CCc2cc(Cl)c(O)cc2[C@@H](c2ccccc2)C1	none (no result: Jurkat viability, PKA kinase inh, JNK3 blocker, ROCK2 inh)
CC(=O)Nc1ccccc1NC(=O)CN(C)S(=O)(=O)c1ccc(C)cc1	none
Cc1cc(N2CCN(C(c3ccccc3)c3ccccc3)CC2)n2ncnc2n1	none
COc1nc(-c2ccccc2)ccc1-c1noc(-c2ccccc2F)n1	none
COC(=O)c1[nH]c2ccc(Cl)cc2c1NC(=O)CN1CCC(C(N)=O)CC1	none
CC(=O)Nc1ccccc1N(C)S(=O)(=O)c1ccc(C)cc1	Jurkat viability 45
Cc1noc(C(=O)Nc2ccc3c(c2)OCO3)c1Cl	Hsp90 inh 60.3
COc1cc(NC(=O)c2cc(-c3cccs3)on2)cc(OC)c1OC	Jurkat viability 64
O=c1c2[nH]c3cccc(Cl)c3c2ncn1Cc1ccncc1	JNK3 blocker 22
CCOC(=O)c1sc(NC(=O)c2cc3c(C)nn(-c4ccccc4)c3s2)nc1C	none (no result: Jurkat viability, JNK3 blocker, Hsp90 inh, ROCK2 inh)
